Only some compounds are listed: those with a hit (about 3.5% of all), similar ones and a draw of the others.
TbPYK inhibitor: qHTS of Trypanosoma Brucei Inhibitors | TbPYK enzyme, Kinase-Glo Plus ATP luminescence, 45 min | actives 0.12% (n = 410,000) | Potency, µM (titrated, usually from 76.8 µM), without a hit: at the top dose activity, negative = inhibition, hits mostly inhibitors | pyruvate kinase (Trypanosoma brucei), Q57TT1; note: % is set by controls: 0 for no effect and ±100 for the full control effect; nearly all actives have a fitted effect of over 50% in size
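ADP (130 uM final) triggers the TbPYK reaction after compound addition; incubation is 45 min at room temperature. Kinase-Glo Plus is then added and luminescence imaged. Normalized data are fitted to concentration-effect curves.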
NS1 function inh: qHTS Assay for Inhibitors of Influenza NS1 Protein Function; Potency, µM (highest dose often 46.1 µM), inactives show at the highest dose activity, positive = more growth; actives 0.4% (n = 270,000); calls by dose curve; note: actives are rising curves; nearly all actives have a fitted effect of over 50% in size
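Growth recovery, yeast-based: influenza A NS1 expressed in S. cerevisiae causes slow growth, and suppressors are detected by OD600. The parent strain without NS1 is used as positive control.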
LmPK inhibitor: qHTS Assay for Inhibitors of Leishmania Mexicana Pyruvate Kinase (LmPK) | purified LmPK, Kinase-Glo ATP luminescence, 1 h | Potency, µM (top dose mostly 57.5 µM), without a hit: top-dose activity change, negative = inhibition, most hits filed as inhibitors | actives 0.37% (n = 290,000); note: % is set by controls: 0 for no effect and ±100 for the full control effect
Target sequence (Q27686 whole entry, looked up): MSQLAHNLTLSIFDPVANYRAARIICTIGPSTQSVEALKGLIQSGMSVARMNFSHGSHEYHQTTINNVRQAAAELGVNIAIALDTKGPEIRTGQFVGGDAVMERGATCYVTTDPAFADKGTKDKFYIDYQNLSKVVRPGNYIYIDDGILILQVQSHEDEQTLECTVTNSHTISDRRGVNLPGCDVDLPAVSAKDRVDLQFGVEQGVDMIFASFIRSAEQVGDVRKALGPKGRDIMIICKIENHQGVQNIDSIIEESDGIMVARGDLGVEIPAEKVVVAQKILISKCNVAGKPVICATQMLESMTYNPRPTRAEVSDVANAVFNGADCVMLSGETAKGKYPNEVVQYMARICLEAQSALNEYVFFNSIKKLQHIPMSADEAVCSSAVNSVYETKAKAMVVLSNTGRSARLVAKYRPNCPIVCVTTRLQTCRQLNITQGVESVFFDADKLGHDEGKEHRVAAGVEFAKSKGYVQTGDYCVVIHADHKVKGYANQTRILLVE
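Purified LmPK (0.1 nM) with 0.5 mM PEP and 0.1 mM ADP in imidazole buffer pH 7.2 with MgCl2/KCl, 1 h at room temperature. ATP formed was read by luciferase luminescence and normalized to no-enzyme and uninhibited controls.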
Giardia FBPA inh-1: qHTS Assay for Inhibitors of Fructose-1,6-bisphosphate Aldolase from Giardia Lamblia. A8B2U2. purified Giardia FBPA. Potency, µM (series often up to 59.6 µM), for the others: at the highest dose activity, negative = inhibition, usual class: inhibitors. actives 0.71% (n = 290,000); note: % is set by controls: 0 for no effect and ±100 for the full control effect; nearly all actives have a fitted effect of over 55% in size
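Giardia FBPA (40 nM reagent) was preincubated 10 min at RT with compound (up to 57.5 uM final), then substrate plus GAPDH/TPI/NAD/arsenate coupling system with diaphorase/resazurin was added; resorufin fluorescence (525/598 nm) was read after 20 min.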
RE007 growth inh: qHTS Assay for Inhibitors of the HIV-1 protein Vpr. S. pombe RE007 Vpr strain, BacTiter-Glo ATP luminescence, 24 h. Potency, µM (doses to about 92.2 µM), inactives show at the top dose activity change, negative = less growth, hits mostly inhibitors. actives 0.21% (n = 360,000). AID 651644, 2012; active = well fitted falling curve with a large enough effect; inconclusive = small, poorly fitted or top-dose-only effect; inactive = no such curve, though single readings can be large or run the other way; note: % is set by controls: 0 for no effect and ±100 for the full control effect; nearly all actives have a fitted effect of over 50% in size
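Fission yeast strain RE007, carrying one chromosomally integrated HIV-1 vpr copy, was seeded at OD 0.01 in PMG+AL medium with 23 nL pinned compound. After 24 h at 30 °C and 99% humidity, viability was read by BacTiter-Glo luminescence.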
Sm TGR inh: qHTS Assay for the Inhibitors of Schistosoma Mansoni Peroxiredoxins; Schistosoma mansoni thioredoxin glutathione reductase (TGR), Q962Y6; purified TGR, DTNB reduction, TNB absorbance 405 nm; Potency, µM (top dose mostly 114 µM), without a hit: at the top dose activity change, negative = inhibition, usual class: inhibitors; actives 3% (n = 360,000); AID 485364, 2010; note: % is set by controls: 0 for no effect and ±100 for the full control effect; nearly all actives have a fitted effect of over 60% in size
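TGR 20 nM + NADPH 100 uM (dispensed conc.), cpd preinc 15 min RT; start with NADPH (500 uM addition) then DTNB (15 mM addition). Kinetic TNB absorbance, 405 nm filter. Four-parameter Hill fit across titration.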
Giardia growth: qHTS Assay for Inhibitors of Fructose-1,6-bisphosphate Aldolase from Giardia Lamblia: Giardia lamblia growth inhibition. shares compounds with Giardia FBPA inh-1. Giardia lamblia trophozoite growth inhibition. Potency, µM (titrated, usually from 57.5 µM), without a hit: at the highest dose activity change, negative = inhibition, usual class: inhibitors. actives 5% (n = 1,500). AID 2785, 2010;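 note: trophozoites exposed to compound for 48 h at 37 °C; % is set by controls: 0 for no effect and ±100 for the full control effect; nearly all actives have a fitted effect of over 70% in size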
Mammalian tox: qHTS Assay for Inhibitors of Fructose-1,6-bisphosphate Aldolase from Giardia Lamblia: Mammalian cellular toxicity | Potency, µM (doses to about 57.5 µM), without a hit: at the top dose viability change, negative = toxicity, most hits filed as inhibitors | shares compounds with Giardia FBPA inh-1 | mammalian cell viability counter-screen, qHTS | actives 4% (n = 1,500);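 note: Chinese hamster ovary cells used as mammalian cytotoxicity surrogate; viability measured as cellular ATP by luminescence; compound exposure lasted 48 h before reading; % is set by controls: 0 for no effect and ±100 for the full control effect; nearly all actives have a fitted effect of over 60% in size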
Giardia FBPA inh-2: qHTS Assay for Inhibitors of Fructose-1,6-bisphosphate Aldolase from Giardia Lamblia: Primary screen confirmation | shares compounds with Giardia FBPA inh-1 | purified Giardia aldolase enzyme activity, qHTS | Potency, µM (highest dose often 57.5 µM), inactives show at the top dose activity change, negative = inhibition, usual class: inhibitors | actives 5% (n = 1,500); note: % is set by controls: 0 for no effect and ±100 for the full control effect; nearly all actives have a fitted effect of over 45% in size
Rabbit aldolase: qHTS Assay for Inhibitors of Fructose-1,6-bisphosphate Aldolase from Giardia Lamblia: Rabbit FBPA Selectivity; shares compounds with Giardia FBPA inh-1; Rabbit muscle FBPA enzyme inhibition, selectivity counter-screen; actives 4% (n = 1,500); Potency, µM (titrated, usually from 57.5 µM), without a hit: at the highest dose activity, negative = inhibition, most hits filed as inhibitors; note: % is set by controls: 0 for no effect and ±100 for the full control effect; nearly all actives have a fitted effect of over 60% in size
GAPDH coupling: qHTS Assay for Inhibitors of Fructose-1,6-bisphosphate Aldolase from Giardia Lamblia: Coupling assay counterscreen confirmation; shares compounds with Giardia FBPA inh-1; GAPDH coupling enzyme counterscreen, biochemical, qHTS; actives 6% (n = 1,500); Potency, µM (doses to about 57.5 µM), for the others: at the top dose activity change, negative = inhibition, usual class: inhibitors; AID 2795, 2010; note: % is set by controls: 0 for no effect and ±100 for the full control effect; nearly all actives have a fitted effect of over 55% in size
* = called active by the depositor; ? = inconclusive; . = no result given; [ ] = another dose, or the depositor's remark. Unless noted, calls come from the whole dose curve; as a rule, active = well fitted curve in the direction sought with a large enough effect; inconclusive = small, poorly fitted or top-dose-only effect, or another doubt; inactive = no such curve, though single readings can be large; an effect the other way counts as inactive or inconclusive. Potency is the fitted concentration of half-maximal effect.

SMILES	TbPYK inhibitor	NS1 function inh	LmPK inhibitor	Giardia FBPA inh-1	RE007 growth inh	Sm TGR inh	Giardia growth	Mammalian tox	Giardia FBPA inh-2	Rabbit aldolase	GAPDH coupling
COc1ccccc1NC1=C(N2CCCCC2)C(=O)c2ccccc2C1=O	-6%	9%	-8%	?	?	?	.	.	.	.	.
COc1ccccc1OC(C)C(=O)Nc1c(C(=O)c2ccc(Cl)cc2)oc2ccccc12 (stereo not drawn)	-4%	.	.	.	.	2%	.	.	.	.	.
O=C(Nc1cccc(S(=O)(=O)NC2=NCCCCC2)c1)c1cc(-c2ccccc2)nc2ccccc12	0%	15%	2%	-2%	-12%	1%	.	.	.	.	.
CC(=O)Nc1cccc(-c2csc(NCc3ccccc3)n2)c1	-15%	2%	0%	20µM*	-15%	-7%	18%	-7%	8%	8%	5%
CN(C)c1ccc(C(CNS(=O)(=O)c2ccc(F)cc2)c2c[nH]c3ccccc23)cc1 (stereo not drawn)	-6%	17%	-4%	-19%	-5%	-4%	.	.	.	.	.
CC1CCCCN1S(=O)(=O)c1ccc(C(=O)Nc2nnc(-c3ccccn3)o2)cc1 (stereo not drawn)	-6%	.	5%[11.5 µM]	18µM*	-11%	8%	24%	10%	23%	22%	0%
N#Cc1ccccc1S(=O)(=O)N1CCN(CC(O)COc2ccccc2F)CC1 (stereo not drawn)	-1%	-6%	0%	16µM*	-9%	-13%	?	-10%	8%	3%	9%
CCN1CCN(CC(=O)Nc2cc3c(cc2C(C)=O)OCO3)CC1	17%	.	4%	13µM*	4%	-12%	-1%[10.4 µM]	13%	-2%	3%	9%
CCc1nnc(N/N=C/c2ccccc2F)n1N	3%	.	1%	20µM*	-11%	1%	71%	-2%	?	-17%	-2%
O=c1cc2c(=O)oc3cc(O)c(O)oc3c2c(O)c1O	-18%	6%	-18%	2.8µM*	-3%	?	15%[10.4 µM]	21%	-27%	?	-18%
